Activity calls are given as the source filed them.
Key:
[1] = tested on: PRMT1 (protein arginine N-methyltransferase 1); assay: small molecules binding arginine methyltransferase PRMT1 – biochemical, small-molecule microarray, 635 nm fluorescence, primary screen (AID 1088); conditions: higher = more signal;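 also: binding of Prmt1 protein to compounds spotted on small-molecule microarray slides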
[2] = growth effects on S. cerevisiae YJM789 – YJM789 clinical isolate, OD600, 24 h, basal, primary screen (AID 1089); conditions: higher = more signal, called active from +8 up or from −8 down;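 also: growth of clinical yeast isolate S. cerevisiae YJM 789 seeded 1000 cells per well; test concentration not given here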
[3] = S. pombe growth modifiers, basal conditions – strain 972, OD600, 24 h, no modulator, primary screen (AID 1090);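 also: basal condition with compound alone and no growth modifier present; test concentration not given here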; conditions: S. pombe 972 growth, higher = more signal, called active from +8 up or from −8 down
[4] = budding yeast growth modifiers under rapamycin – strain BY4716, OD600, 96 h, primary screen (AID 1091); also: test concentration not given here; conditions: S. cerevisiae BY4716 + rapamycin, higher = more signal, called active from +8 up or from −8 down
[5] = target: Torsin-1A-interacting protein 2 (Homo sapiens) (UniProt Q8NFQ8); assay: small molecules binding lysate-expressed LULL1 – cell lysate, human LULL1 lysate, 635/667 nm fluorescence, primary screen (AID 1092); conditions: small-molecule microarray, hLULL1 lysate binding, 635 nm fluorescence; higher = more signal;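 also: probe is lysate of COS7 cells overexpressing human LULL1; score merges per-feature 667 nm fluorescence with signal-to-noise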
[6] = optical density change of DRC41 E. coli – strain DRC41, OD650, 24 h, E. coli filamentation project, primary screen (AID 1093);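 also: MC1000 strain lacking acrAB efflux and sulA so SOS filamentation is blocked; test concentration not given here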; conditions: E. coli DRC41 growth, higher = more signal, called active from +8 up or from −8 down
[7] = probe aLefty2 binding to arrayed compounds – biochemical, biotinylated probe, 635/667 nm fluorescence, primary screen (AID 1094); conditions: small-molecule microarray, higher = more signal;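 also: score merges spot fluorescence near 667 nm with spot signal-to-noise ratio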
[8] = tested on: Noggin (protein binding on small-molecule microarray); assay: small molecules binding Noggin protein – biochemical, 635/667 nm fluorescence, primary screen (AID 1095); conditions: 635 nm fluorescence, higher = more signal;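 also: score merges 667 nm feature fluorescence with signal to noise over triplicate slides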
[9] = target: Neurogenic locus notch homolog protein 3 (Homo sapiens) (UniProt Q9UM47); assay: small molecules binding NOTCH3 protein – biochemical, 635/667 nm fluorescence, primary screen (AID 1096); conditions: small-molecule microarray, 635 nm fluorescence, higher = more signal
[10] = probe aEGFR binding to arrayed compounds – biochemical, biotinylated probe, 635/667 nm fluorescence, primary screen (AID 1097); conditions: small-molecule microarray, higher = more signal;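 also: probe is a biotinylated anti-EGFR antibody binding compounds printed on slides; score combines fluorescence near 667 nm and signal to noise of each spot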
[11] = tested on: Plasmodium falciparum Sir2 (PF13_0152, Sir2A); assay: Plasmodium falciparum Sir2A binding compounds – biochemical, small-molecule microarray, 635 nm fluorescence, primary screen (AID 1098); conditions: fluorescence 635 nm, higher = more signal;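 also: score merges spot fluorescence intensity with its signal-to-noise ratio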
[12] = probe aDKK1 binding to arrayed compounds – biochemical, biotinylated probe, 635/667 nm fluorescence, primary screen (AID 1099); conditions: small-molecule microarray, higher = more signal;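 also: score merges 667nm spot fluorescence with signal to noise across triplicate slides; reference of the scale not given here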
[13] = probe aCHRDL2 binding to arrayed compounds – biochemical, biotinylated probe, 635/667 nm fluorescence, primary screen (AID 1100); conditions: small-molecule microarray, higher = more signal
[14] = change in splice reporter luminescence, either direction, cell-based, HEK293, spliceosome inhibition project, primary screen (AID 1101); conditions: HEK293 splicing luciferase reporter, 24 h, higher = more signal, called active from +8 up or from −8 down;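 also: HEK293 cells carrying a splicing-competent luciferase reporter gene; test concentration not given here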
[15] = target: Fibroblast growth factor 10 (Homo sapiens) (UniProt O15520); assay: compounds binding fibroblast growth factor 10 – biochemical, small-molecule microarray, 635 nm fluorescence, primary screen (AID 1102); conditions: FGF10 binding, fluorescence 635 nm, higher = more signal
[16] = tested on: glycogen synthase kinase-3 (GSK3A per assay name; protocol says GSK3B); assay: compounds binding glycogen synthase kinase-3 – biochemical, small-molecule microarray, 635 nm fluorescence, GSK3A, primary screen (AID 1103); conditions: fluorescence 635 nm, higher = more signal; also: the record names both GSK3A and GSK3B
[17] = target: Epidermal growth factor receptor (Homo sapiens) (UniProt P00533); assay: compounds binding epidermal growth factor receptor – biochemical, small-molecule microarray, 635 nm fluorescence, primary screen (AID 1104); conditions: EGFR binding, higher = more signal;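 also: score merges 667 nm emission intensity with spot signal to noise over triplicate slides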
[18] = target: Follistatin-related protein 3 (Homo sapiens) (UniProt O95633); assay: compounds binding follistatin-related protein 3 – biochemical, small-molecule microarray, 635 nm fluorescence, primary screen (AID 1105); conditions: FSTL3 binding, higher = more signal;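 also: score merges emission near 667 nm and signal to noise per printed spot across three slides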
[19] = target: Dickkopf-related protein 1 (Homo sapiens) (UniProt O94907); assay: small molecules binding DKK1 protein – biochemical, small-molecule microarray, 635 nm fluorescence scan, primary screen (AID 1106); conditions: higher = more signal;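 also: score merges emission near 667 nm with signal to noise over three replicate slides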
[20] = tested on: Inhibin beta A chain (activin A); assay: small molecules binding activin A – biochemical, small-molecule microarray, 635 nm fluorescence scan, primary screen (AID 1107); conditions: INHBA, higher = more signal;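 also: mouse activin A protein probed at 4.33 µg/mL on printed slides; score merges bound-protein fluorescence near 667 nm with spot signal-to-noise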

Sequence of Fibroblast growth factor 10 (Homo sapiens) (O15520 whole entry, looked up): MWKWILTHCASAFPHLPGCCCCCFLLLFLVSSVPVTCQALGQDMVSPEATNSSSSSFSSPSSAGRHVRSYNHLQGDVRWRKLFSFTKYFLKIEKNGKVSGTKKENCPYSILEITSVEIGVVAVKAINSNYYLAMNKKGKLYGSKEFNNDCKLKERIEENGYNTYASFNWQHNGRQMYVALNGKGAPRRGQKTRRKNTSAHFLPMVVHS
Sequence of Follistatin-related protein 3 (Homo sapiens) (O95633 whole entry, looked up): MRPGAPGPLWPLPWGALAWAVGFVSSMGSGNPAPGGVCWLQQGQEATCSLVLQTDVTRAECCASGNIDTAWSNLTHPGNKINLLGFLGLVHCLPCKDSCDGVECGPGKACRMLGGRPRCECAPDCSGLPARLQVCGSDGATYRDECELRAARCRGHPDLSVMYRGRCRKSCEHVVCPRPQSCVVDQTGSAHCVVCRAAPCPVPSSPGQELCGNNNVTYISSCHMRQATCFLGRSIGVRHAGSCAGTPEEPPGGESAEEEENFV
Sequence of Epidermal growth factor receptor (Homo sapiens) (P00533 whole entry, looked up): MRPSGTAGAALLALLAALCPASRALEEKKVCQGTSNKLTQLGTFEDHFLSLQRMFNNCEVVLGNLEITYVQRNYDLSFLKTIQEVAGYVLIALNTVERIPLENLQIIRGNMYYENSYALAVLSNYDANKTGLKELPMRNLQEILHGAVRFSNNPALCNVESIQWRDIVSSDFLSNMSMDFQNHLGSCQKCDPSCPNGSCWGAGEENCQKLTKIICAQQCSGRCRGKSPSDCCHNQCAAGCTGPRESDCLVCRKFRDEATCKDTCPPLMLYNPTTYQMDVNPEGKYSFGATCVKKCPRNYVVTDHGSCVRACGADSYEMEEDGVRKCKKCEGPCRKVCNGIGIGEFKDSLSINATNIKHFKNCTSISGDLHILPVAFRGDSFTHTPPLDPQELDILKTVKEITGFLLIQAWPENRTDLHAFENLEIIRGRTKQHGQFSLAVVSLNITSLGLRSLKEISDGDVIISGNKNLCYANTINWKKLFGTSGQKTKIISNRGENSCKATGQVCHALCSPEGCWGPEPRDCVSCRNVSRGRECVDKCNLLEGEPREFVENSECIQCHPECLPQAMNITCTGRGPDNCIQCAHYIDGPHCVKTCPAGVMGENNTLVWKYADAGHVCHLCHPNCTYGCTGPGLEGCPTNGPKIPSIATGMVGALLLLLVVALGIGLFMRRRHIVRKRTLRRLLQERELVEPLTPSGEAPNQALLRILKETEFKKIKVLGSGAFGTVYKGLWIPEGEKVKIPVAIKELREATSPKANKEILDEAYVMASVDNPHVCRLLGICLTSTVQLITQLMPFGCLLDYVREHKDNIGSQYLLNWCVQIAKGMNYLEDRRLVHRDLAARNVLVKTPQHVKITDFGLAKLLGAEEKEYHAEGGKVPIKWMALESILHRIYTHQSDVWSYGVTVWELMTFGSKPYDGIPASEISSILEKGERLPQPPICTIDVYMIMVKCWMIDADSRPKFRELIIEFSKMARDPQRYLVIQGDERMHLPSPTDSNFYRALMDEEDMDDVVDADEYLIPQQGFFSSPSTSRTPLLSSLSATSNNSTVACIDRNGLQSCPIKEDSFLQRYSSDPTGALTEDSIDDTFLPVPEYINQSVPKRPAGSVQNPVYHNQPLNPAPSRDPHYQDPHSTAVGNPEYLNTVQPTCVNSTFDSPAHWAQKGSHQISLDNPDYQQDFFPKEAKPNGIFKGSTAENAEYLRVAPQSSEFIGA
Sequence of Torsin-1A-interacting protein 2 (Homo sapiens) (Q8NFQ8 whole entry, looked up): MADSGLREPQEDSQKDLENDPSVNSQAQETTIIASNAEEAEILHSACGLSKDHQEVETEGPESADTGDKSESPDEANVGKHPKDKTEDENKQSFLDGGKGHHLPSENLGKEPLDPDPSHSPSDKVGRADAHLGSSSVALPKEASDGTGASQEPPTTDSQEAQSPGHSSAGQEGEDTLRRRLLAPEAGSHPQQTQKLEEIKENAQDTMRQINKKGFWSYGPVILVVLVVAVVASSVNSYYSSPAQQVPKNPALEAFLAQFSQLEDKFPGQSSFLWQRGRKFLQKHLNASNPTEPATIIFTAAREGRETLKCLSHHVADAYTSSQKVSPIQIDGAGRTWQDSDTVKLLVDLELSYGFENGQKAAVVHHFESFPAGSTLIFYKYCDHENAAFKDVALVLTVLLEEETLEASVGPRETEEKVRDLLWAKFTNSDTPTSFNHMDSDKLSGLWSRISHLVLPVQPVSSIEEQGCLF
Sequence of Neurogenic locus notch homolog protein 3 (Homo sapiens) (Q9UM47 whole entry, looked up): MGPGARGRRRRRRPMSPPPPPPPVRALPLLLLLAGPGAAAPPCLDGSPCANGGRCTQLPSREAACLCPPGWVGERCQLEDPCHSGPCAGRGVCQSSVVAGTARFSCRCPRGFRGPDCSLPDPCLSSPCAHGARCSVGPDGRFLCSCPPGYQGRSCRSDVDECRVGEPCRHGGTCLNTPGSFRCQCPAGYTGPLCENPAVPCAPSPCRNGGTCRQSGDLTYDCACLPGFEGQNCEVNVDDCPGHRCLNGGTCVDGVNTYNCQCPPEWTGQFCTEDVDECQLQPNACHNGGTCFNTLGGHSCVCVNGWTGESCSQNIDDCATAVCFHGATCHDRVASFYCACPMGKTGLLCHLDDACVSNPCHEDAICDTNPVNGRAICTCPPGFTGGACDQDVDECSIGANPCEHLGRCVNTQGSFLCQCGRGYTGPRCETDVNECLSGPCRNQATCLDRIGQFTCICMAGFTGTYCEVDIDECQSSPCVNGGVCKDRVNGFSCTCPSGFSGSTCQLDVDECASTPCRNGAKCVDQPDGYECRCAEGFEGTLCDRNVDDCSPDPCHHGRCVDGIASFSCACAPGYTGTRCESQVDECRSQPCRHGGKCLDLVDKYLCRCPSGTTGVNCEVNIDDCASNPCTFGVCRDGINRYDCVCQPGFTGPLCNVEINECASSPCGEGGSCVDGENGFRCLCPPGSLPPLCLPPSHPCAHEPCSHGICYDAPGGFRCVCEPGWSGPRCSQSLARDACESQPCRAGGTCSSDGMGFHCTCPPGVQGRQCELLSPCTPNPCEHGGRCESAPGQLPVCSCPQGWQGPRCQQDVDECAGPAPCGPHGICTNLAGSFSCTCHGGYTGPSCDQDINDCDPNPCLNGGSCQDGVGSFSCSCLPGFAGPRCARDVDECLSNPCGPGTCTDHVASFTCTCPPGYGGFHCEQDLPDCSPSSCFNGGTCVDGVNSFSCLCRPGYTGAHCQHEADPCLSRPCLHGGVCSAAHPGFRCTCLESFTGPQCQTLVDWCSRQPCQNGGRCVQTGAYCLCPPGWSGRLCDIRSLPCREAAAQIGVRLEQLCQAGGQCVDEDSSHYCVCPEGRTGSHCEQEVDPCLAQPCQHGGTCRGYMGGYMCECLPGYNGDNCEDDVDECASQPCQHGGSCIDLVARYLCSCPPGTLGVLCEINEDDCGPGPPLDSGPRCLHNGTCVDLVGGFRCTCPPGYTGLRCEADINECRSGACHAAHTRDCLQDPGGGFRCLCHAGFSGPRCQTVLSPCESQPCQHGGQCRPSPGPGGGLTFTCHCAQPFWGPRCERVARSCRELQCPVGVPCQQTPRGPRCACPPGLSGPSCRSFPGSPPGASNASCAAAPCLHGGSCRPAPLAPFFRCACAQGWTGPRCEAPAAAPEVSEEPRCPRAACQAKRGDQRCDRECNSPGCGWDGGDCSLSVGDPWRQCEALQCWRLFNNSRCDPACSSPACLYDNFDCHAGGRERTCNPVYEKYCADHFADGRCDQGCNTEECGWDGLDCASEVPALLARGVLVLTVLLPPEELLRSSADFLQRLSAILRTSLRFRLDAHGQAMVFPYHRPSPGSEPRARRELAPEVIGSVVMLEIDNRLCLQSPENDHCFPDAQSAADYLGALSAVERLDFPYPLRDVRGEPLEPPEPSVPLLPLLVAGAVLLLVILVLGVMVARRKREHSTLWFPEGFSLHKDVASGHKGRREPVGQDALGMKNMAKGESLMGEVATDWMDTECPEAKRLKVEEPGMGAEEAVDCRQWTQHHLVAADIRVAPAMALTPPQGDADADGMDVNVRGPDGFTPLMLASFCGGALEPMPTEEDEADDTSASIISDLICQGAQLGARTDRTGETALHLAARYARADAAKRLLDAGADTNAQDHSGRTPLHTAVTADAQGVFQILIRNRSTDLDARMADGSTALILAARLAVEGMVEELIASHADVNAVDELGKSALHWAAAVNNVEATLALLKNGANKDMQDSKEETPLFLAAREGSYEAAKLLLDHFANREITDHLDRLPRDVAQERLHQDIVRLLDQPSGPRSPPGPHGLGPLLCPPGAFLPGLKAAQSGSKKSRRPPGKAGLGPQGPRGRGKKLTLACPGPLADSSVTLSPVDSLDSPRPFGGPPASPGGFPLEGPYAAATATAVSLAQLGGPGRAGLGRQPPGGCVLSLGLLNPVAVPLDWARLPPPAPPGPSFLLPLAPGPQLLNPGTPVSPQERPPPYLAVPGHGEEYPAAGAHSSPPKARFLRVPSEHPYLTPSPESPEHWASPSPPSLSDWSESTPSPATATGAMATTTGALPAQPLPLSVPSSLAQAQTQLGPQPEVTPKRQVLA
Sequence of Dickkopf-related protein 1 (Homo sapiens) (O94907 whole entry, looked up): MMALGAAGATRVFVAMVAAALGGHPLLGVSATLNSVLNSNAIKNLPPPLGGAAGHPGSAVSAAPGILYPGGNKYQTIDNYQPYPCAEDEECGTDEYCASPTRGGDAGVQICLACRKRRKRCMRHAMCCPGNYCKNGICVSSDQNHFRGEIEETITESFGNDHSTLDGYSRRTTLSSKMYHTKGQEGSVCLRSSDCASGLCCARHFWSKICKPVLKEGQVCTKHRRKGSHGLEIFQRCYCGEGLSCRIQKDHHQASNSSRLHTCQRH

| SMILES | composite z-score [1] | z-score [2] | z-score [3] | z-score [4] | composite z-score [5] | z-score [6] | composite z-score [7] | composite z-score [8] | composite z-score [9] | composite z-score [10] | composite z-score [11] | composite z-score [12] | composite z-score [13] | z-score [14] | composite z-score [15] | composite z-score [16] | composite z-score [17] | composite z-score [18] | composite z-score [19] | composite z-score [20] |
| --- | --- | --- | --- | --- | --- | --- | --- | --- | --- | --- | --- | --- | --- | --- | --- | --- | --- | --- | --- | --- |
| NCCCCCCNC(=O)[C@H]1C[C@H]2C(=O)N3CCC[C@H]3C(=O)N2[C@H]1c1ccc(O)cc1 | 1.29 | -0.777 (inactive) | -1.25 (inactive) | -0.28 (inactive) | 0.991 | 0.181 (inactive) | -0.179 | 1.41 | 0.419 | 0.0053 | 1.22 | 0.0237 | 0.134 | 0.089 (inactive) | 0.264 | 0.572 | 0.386 | 0.747 | 0.735 | 0.977 |
| COCCCNC(=O)[C@@]1(Cc2ccccc2N=[N+]=[N-])N=C(c2ccc(OCCCO)cc2)O[C@H]1c1ccccc1CN=[N+]=[N-] | 1.56 | -0.873 (inactive) | 0.553 (inactive) | 6.93 (inactive) | 3.49 | 1.04 (inactive) | 0.235 | -0.0194 | 1.07 | 0.43 | 0.953 | 1.19 | 1.18 | -0.456 (inactive) | 1.43 | 1.21 | 0.0402 | 0.511 | -0.338 | 1.21 |
| COCCCNC(=O)[C@@H]1c2ccccc2C(=O)N(c2ccc(C)cn2)[C@H]1c1ccc(CO)cc1 | -0.0842 | 0.331 (inactive) | -1.18 (inactive) | -0.19 (inactive) | 0.674 | -2.29 (inactive) | 0.0748 | -1.73 | -0.502 | -0.379 | 1.21 | -0.281 | 1.01 | -0.517 (inactive) | -1.87 | -1.19 | -2.24 | -1.84 | -1.42 | -1.84 |
| [N-]=[N+]=Nc1ccccc1[C@@H]1OC(c2ccc(OCCCO)cc2)=N[C@]1(CCS(=O)(=O)c1ccccc1)C(=O)NCc1ccccc1 | 1.13 | 0.728 (inactive) | -0.111 (inactive) | 0.635 (inactive) | 3.23 | 0.846 (inactive) | 0.813 | 0.326 | 1.12 | 0.203 | 1.29 | 1.24 | 1.28 | 0.385 (inactive) | 1.25 | 0.309 | 0.0329 | 1.18 | -0.244 | 1.06 |
| NC(=O)[C@@H]1[C@H]2C(=O)O[C@H](c3ccccc3)[C@H](c3ccccc3)N2[C@H](c2ccccc2OCCO)[C@@]12C(=O)Nc1ccc(C#CCCO)cc12 | -0.155 | 0.566 (inactive) | -0.145 (inactive) | 2.38 (inactive) | 0.417 | 0.973 (inactive) | -0.143 | -0.209 | -0.196 | -0.131 | 1.03 | -0.302 | 0.54 | 0.305 (inactive) | -0.293 | -0.802 | -0.461 | 0.118 | -0.647 | 0.233 |
